Assay outcomes (PubChem BioAssay)
Shown are actives, neighbours in structure and some others; about 5.3% of the full set was active somewhere.
Tau ThT inhib: qHTS for Inhibitors of Tau Fibril Formation, Thioflavin T Binding; recombinant tau K18 P301L, heparin-induced fibrillization, ThT fluorescence; Potency, µM (doses to about 57.4 µM), without a hit: at the top dose activity, negative = inhibition, usual class: inhibitors; 2.1% of 270,000 active; AID 1460, 2008; further: potency means the concentration at half of the fitted maximal effect; nearly all actives have a fitted effect of over 55% in size
Target sequence (P10636 561-689 P618L limits assumed): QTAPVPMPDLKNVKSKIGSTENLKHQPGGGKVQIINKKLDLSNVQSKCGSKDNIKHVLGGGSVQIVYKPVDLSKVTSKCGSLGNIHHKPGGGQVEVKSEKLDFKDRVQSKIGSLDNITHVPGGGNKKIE
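Heparin-induced fibrillization of the P301L-mutant K18 repeat-domain fragment of human tau was followed by ThT binding in quantitative high-throughput format.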
JMJD2E inh: qHTS Assay for Inhibitors of Human Jumonji Domain Containing 2E (JMJD2E); Lysine-specific demethylase 4E (Homo sapiens), B2RXH2; JMJD2E catalytic domain, FDH-coupled NADH fluorescence (FDH is formaldehyde dehydrogenase); Potency, µM (doses to about 57.1 µM), for inactives: at the top dose activity change, negative = inhibition, actives largely listed as inhibitors; 1.6% of 230,000 active; AID 2147, 2009; active means well fitted inhibition curve with a large enough effect, not every such curve was filed as active; inconclusive means small, poorly fitted or top-dose-only effect, or another doubt; inactive means no such curve, though single readings can be large or run the other way;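 further: potency means the concentration at half of the fitted maximal effect; 0% = wells with enzyme and -100% = buffer wells without enzyme; nearly all actives have a fitted effect of over 50% in size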
Target sequence (B2RXH2 1-337 limits assumed): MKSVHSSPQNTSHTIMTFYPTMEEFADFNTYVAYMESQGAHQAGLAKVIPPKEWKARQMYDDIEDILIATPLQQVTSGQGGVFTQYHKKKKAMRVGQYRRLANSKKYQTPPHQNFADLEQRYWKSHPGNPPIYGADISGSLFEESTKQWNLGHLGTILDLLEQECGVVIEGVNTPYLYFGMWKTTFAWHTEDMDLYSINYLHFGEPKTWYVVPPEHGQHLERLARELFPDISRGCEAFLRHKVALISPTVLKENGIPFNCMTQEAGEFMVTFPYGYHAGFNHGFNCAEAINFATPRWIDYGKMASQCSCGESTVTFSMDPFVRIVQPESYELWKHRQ
Sfp PPTase inh: qHTS Assay for Inhibitors of Bacillus subtilis Sfp phosphopantetheinyl transferase (PPTase) | 4'-phosphopantetheinyl transferase ffp (Bacillus subtilis), Q9F4F7 | Biochemical Sfp PPTase activity, qHTS | Potency, µM, without a hit: largest response in the series, negative = inhibition, actives largely listed as inhibitors | 3.5% of 310,000 active | AID 1490, 2009;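 further: the enzyme is Sfp with the accession as filed and its product quenches rhodamine fluorescence; potency means the concentration at half of the fitted maximal effect; 0% = enzyme reaction without inhibitor and -100% = no enzyme wells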
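Reaction rates are the 30-min fluorescence difference (ex 525, em 598 nm) in wells containing 15 nM Sfp, 5 uM rhodamine-CoA and 12.5 uM BHQ-2-YbbR at pH 7.6 with 10 mM MgCl2.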
Coupling enz: qHTS Assay for Inhibitors of Fructose-1,6-bisphosphate Aldolase from Giardia Lamblia: Coupling assay counterscreen. AID 2472, 2010. coupling enzyme system counterscreen, AmpLite Red fluorescence. activity change, negative = inhibition, % at 58.2 µM, hits read low. 0.67% of 290,000 active; in the data active means activity change below about -30%
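Counterscreen lacking aldolase: glyceraldehyde-3-phosphate coupling-enzyme reagent preincubated 10 min at RT with compound (at 57.5 uM final), then substrate/coupling system with AmpLite Red added; fluorescence read at 525/598 nm after 20 min RT.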
Tau fibril FP: qHTS for Inhibitors of Tau Fibril Formation, Fluorescence Polarization. Microtubule-associated protein tau (Homo sapiens), P10636. K18 P301L tau heparin fibrillization, Alexa594 FP, 6 h. Potency, µM (highest dose often 57.7 µM), for the others: at the top dose activity, negative = inhibition, most hits filed as inhibitors. 0.39% of 280,000 active; further: potency means the concentration at half of the fitted maximal effect; nearly all actives have a fitted effect of over 55% in size
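FP of Alexa 594-tau after heparin (20 uM) induction. Substrate: human K18 P301L, 15 uM unlabeled, 0.24 uM labeled. Buffer 100 mM sodium acetate pH 7. 6 hr, 37 C.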
Tau fluor cs: Counterscreen qHTS for Inhibitors of Tau Fibril Formation, Fluorescence Polarization; tau K18 P301L Alexa594 fluorescence, heparin fibrillization; Potency, µM (doses to about 57.7 µM), inactives show top-dose activity change, negative = decrease; 0.93% of 280,000 active; AID 1463, 2008; further: potency means the concentration at half of the fitted maximal effect; nearly all actives have a fitted effect of over 55% in size
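Human tau K18 P301L (15 uM unlabeled, 0.24 uM Alexa 594-labeled) in 100 mM sodium acetate pH 7 with 20 uM heparin, 6 hr at 37 C. ThT 30 uM added, 1 hr ambient; Alexa 594 FP and total fluorescence read at 555/632 nm.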
* = called active by the depositor; ! = repeats disagree; [ ] = another dose, or the depositor's remark. Unless noted, the call rests on the fitted dose curve; in most records, active means well fitted curve in the direction sought with a large enough effect; inconclusive means small, poorly fitted or top-dose-only effect, or another doubt; inactive means no such curve, though single readings can be large; an effect the other way counts as inactive or inconclusive. Unless noted, on the % scale 0 is the no-effect control and ±100 the full control effect.

For O=C(NCc1ccccc1Cl)c1ccccc1NC(=O)c1nsc2ccccc12 the results were Tau ThT inhib 7%, Tau fibril FP inconclusive and Tau fluor cs -22%.
For Nc1nnc(CC(=O)N/N=C/c2cc([N+](=O)[O-])cc(Br)c2O)s1 the results were Tau ThT inhib inconclusive, JMJD2E inh 11µM*, Sfp PPTase inh -16%, Coupling enz 9, Tau fibril FP 5% and Tau fluor cs -9%.
`Cc1ccc(-c2csc3nc(C)n(-n4c(C)ccc4C)c(=O)c23)o1` gave Tau ThT inhib inconclusive, JMJD2E inh -6%, Sfp PPTase inh 20µM*, Coupling enz -1, Tau fibril FP -4% and Tau fluor cs -8%.
`Nc1c(C(=O)c2ccccc2)sc2nsc(SCCN3CCOCC3)c12` gave Tau ThT inhib inconclusive, JMJD2E inh -2%, Sfp PPTase inh 50µM*, Coupling enz -2, Tau fibril FP 9% and Tau fluor cs -20%.
`COc1cccc(/C=N/NC(=S)Nc2cccc(S(=O)(=O)N(C)C)c2)c1` gave JMJD2E inh 0%, Sfp PPTase inh 10µM* and Coupling enz -10.
`CCOc1ccc(CCNC(=O)CCc2c(C)nc3cc(-c4ccccc4OC)nn3c2C)cc1` gave Tau ThT inhib inconclusive, Tau fibril FP inconclusive and Tau fluor cs -2%.
Screening Oc1ccc(Nc2nc(-c3cccnc3)cs2)cc1 returned Sfp PPTase inh -16% and Coupling enz -3.
Screening CN(C)c1ccc(/C=C/C(=O)c2c(O)c3ccccc3oc2=O)cc1 returned JMJD2E inh inconclusive, Sfp PPTase inh inconclusive, Coupling enz 1, Tau fibril FP inconclusive and Tau fluor cs 0.71µM*[fluorescent].
`Oc1c(Br)cc(Br)cc1CNc1cccc2cccnc12` gave Sfp PPTase inh 40µM* and Coupling enz -29.
`COc1ccc(-c2csc(/C(C#N)=C\c3ccc(O)c([N+](=O)[O-])c3)n2)cc1OC` gave Tau ThT inhib 1.3µM*, JMJD2E inh 13%, Sfp PPTase inh -10%, Coupling enz 6, Tau fibril FP -5% and Tau fluor cs 4.5µM*[quencher].
`CC(=O)Oc1ccc(-n2c(=O)c3ccccc3c3ccccc3c2=O)cc1` gave Tau ThT inhib -9%, JMJD2E inh 12%, Sfp PPTase inh 20%, Coupling enz 0, Tau fibril FP 4% and Tau fluor cs 6%.
`O=[N+]([O-])c1ccc(-c2nc(-c3ccc(F)cc3)c(-c3ccncc3)[nH]2)cc1` gave Tau ThT inhib 14µM*, JMJD2E inh -1%, Sfp PPTase inh -29%, Coupling enz -1, Tau fibril FP inconclusive and Tau fluor cs 20µM*[quencher].
`CC1=NN(c2nc(-c3ccccc3)cs2)C(=O)C1` gave Tau ThT inhib inconclusive, JMJD2E inh -16%, Sfp PPTase inh 7%, Coupling enz 5, Tau fibril FP 1% and Tau fluor cs inconclusive.
`CCN(C(=O)C1CCN(S(=O)(=O)c2cc(Br)cc3c2N(C(C)=O)CC3)CC1)c1cccc(C)c1` gave Tau ThT inhib -19%, Tau fibril FP 0% and Tau fluor cs -12%.
Screening Cc1cccc(N2CCN(C3(c4ccccc4)C(=O)c4ccccc4C3=O)CC2)c1C returned Tau ThT inhib -8%, Tau fibril FP -10% and Tau fluor cs -14%.
`O=C(CSc1nccn1-c1ncc(C(F)(F)F)cc1Cl)c1ccc(Br)cc1` gave Tau ThT inhib 14µM*, JMJD2E inh 4%, Sfp PPTase inh 0%, Coupling enz -1, Tau fibril FP inconclusive and Tau fluor cs -23%.
CCn1c2ccccc2c2cc(NC(=O)COc3ccc(OC)cc3)ccc21 was read as Tau ThT inhib inconclusive, JMJD2E inh inconclusive, Sfp PPTase inh inconclusive, Coupling enz -2, Tau fibril FP 7% and Tau fluor cs inconclusive.
`COc1ccccc1C1C2=C(N=c3s/c(=C/c4cccc(OCC(=O)O)c4)c(=O)n31)c1ccccc1CC2` (stereo unspecified) gave Tau ThT inhib 16µM*, JMJD2E inh -5%, Sfp PPTase inh 79µM*, Coupling enz -3, Tau fibril FP inconclusive and Tau fluor cs inconclusive.
For CCOC(=O)c1[nH]c(C)c(C(=O)OCC)c1C the results were Tau ThT inhib -1%, JMJD2E inh -4%, Sfp PPTase inh -6%, Coupling enz -1, Tau fibril FP -6% and Tau fluor cs -5%.
For Cc1cn2c(=O)cc(COC(=O)COc3ccccc3C)nc2s1 the results were Tau ThT inhib -12%, Tau fibril FP -8% and Tau fluor cs -12%.
Screening O=C(/C=C/c1ccc(I)cc1)c1ccc(B(O)O)cc1 returned Sfp PPTase inh 17% and Coupling enz 0.
For CCN(CC)Cc1c(O)ccc2c1O/C(=C\C=C\c1ccccc1)C2=O the results were Tau ThT inhib inconclusive, JMJD2E inh 5%, Sfp PPTase inh 4%, Coupling enz 0, Tau fibril FP 10% and Tau fluor cs -10%.
Screening CC(=O)OC[C@@]12C(=O)[C@@H](O)[C@@H](C)[C@]3(C[C@@H](c4ccoc4)O[C@@H]3OC(C)=O)[C@H]1CCC[C@]21CO1 returned Tau ThT inhib -13%, JMJD2E inh 3%, Sfp PPTase inh -15%, Coupling enz 0, Tau fibril FP -2% and Tau fluor cs -12%.
CN1CCN(C(=S)Nc2ccc([N+](=O)[O-])cc2)CC1 was read as Tau ThT inhib -9%, JMJD2E inh -1%, Sfp PPTase inh 89µM*, Coupling enz -2, Tau fibril FP 8% and Tau fluor cs -10%.
Screening Cc1cccc(Cn2c(Cc3ccccc3)nc3ccccc32)c1 returned Tau ThT inhib -12%, JMJD2E inh -3%, Sfp PPTase inh 56µM*, Coupling enz 10, Tau fibril FP -1% and Tau fluor cs -3%.
For CN(C)C(=O)n1nnnc1Cc1ccc(-c2ccccc2)cc1 the results were Tau ThT inhib -11%, Sfp PPTase inh 1%, Coupling enz 2, Tau fibril FP 5% and Tau fluor cs -8%.
Screening N#CCCS(=O)(=O)c1ccccc1 returned Tau ThT inhib 1%, JMJD2E inh 17%, Sfp PPTase inh -5%, Coupling enz 2, Tau fibril FP -3% and Tau fluor cs -3%.
`COc1ccc(CN(C(=O)/C=C/c2ccco2)C2CCS(=O)(=O)C2)cc1` (stereo unspecified) gave Tau ThT inhib inconclusive, JMJD2E inh 1%, Sfp PPTase inh 14µM*, Coupling enz 3, Tau fibril FP inconclusive and Tau fluor cs -20%.
For Nc1cc2nsnc2cc1Br the results were Tau ThT inhib 8.9µM*, JMJD2E inh 21%, Sfp PPTase inh 40µM*, Coupling enz -32*, Tau fibril FP inconclusive and Tau fluor cs inconclusive.
